The nature of assay [1]: qHTS assay to identify small molecule agonists of the hypoxia (HIF-1) signaling pathway (AID 1224846; active means well fitted activation curve with a large enough effect in the signal ratio in the repeat runs, not every such curve was filed as active; the % refers to the signal ratio). Put shortly: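 Hypoxia-pathway activation was scored as increased beta-lactamase from an HRE-controlled reporter in ME-180 cells; plated at 2,000 cells per well with 0.5% dialyzed FBS, they were exposed 17 hrs to compounds and then given CCF4-AM.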
Background: Quantitative high-throughput screening tests each substance at several concentrations.

Assay [2] in a line: qHTS assay to identify small molecule agonists of H2AX - cell viability counter screen (AID 1224847; calls by dose curve; further: nearly all actives have a fitted effect of over 30% in size; further: potency means the concentration at half of the fitted maximal effect). Put shortly:
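CHO-K1 cells plated overnight at 37C, then exposed 3 h at 37C to compounds at 15 concentrations (0.76% DMSO final). Viability by CellTiter-Glo luminescence after 30 min at room temperature.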

A short description of assay [3]: qHTS RealTime-Glo MT Cell Viability Assay in HepG2 cells - 24 hour (AID 1224867). Further: nearly all actives have a fitted effect of over 50% in size. Put shortly: (§1)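 HepG2 suspension premixed with RealTime-Glo reagents is plated at 600 cells per well and left 5 h at 37 C/5% CO2. Compounds in DMSO then go in, and bioluminescence reflecting viable cell number is recorded over 40 h.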
A short description of assay [4]: qHTS RealTime-Glo MT Cell Viability Assay in HEK293 cells - 32 hour (AID 1224868). Further: nearly all actives have a fitted effect of over 50% in size. Further: potency means the concentration at half of the fitted maximal effect. Put shortly: (§2)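 Reads taken at 0, 8, 16, 24, 32 and 40 h from the same wells. HEK293 cells (600/well) carried RealTime-Glo reagents from seeding, with compound added after a 5 h settle at 37 C.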
A short description of assay [5]: A CellTox Green Cytotoxicity Assay to monitor cytotoxicity in HEK293 cells - 0 hour (AID 1224869). Further: nearly all actives have a fitted effect of over 50% in size. In outline: (§3)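 Seeding of HEK293 cells together with cytotoxicity dye preceded a 5 h incubation at 37 C/5% CO2. Test compounds in DMSO were then added and fluorescence monitored across 40 h.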
Assay [6] in a line: qHTS RealTime-Glo MT Cell Viability Assay in HepG2 cells - 40 hour (AID 1224870). Further: nearly all actives have a fitted effect of over 50% in size. In outline:
(§4)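 Real-time viability: cells seeded at 600 per well together with NanoLuc and cell-permeant prosubstrate, compounds added after 5 h incubation. Luminescence tracked at 0, 8, 16, 24, 32 and 40 h of exposure.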

The nature of assay [7]: A CellTox Green Cytotoxicity Assay to monitor cytotoxicity in HEK293 cells - 40 hour (AID 1224871). Further: nearly all actives have a fitted effect of over 45% in size. Further: potency means the concentration at half of the fitted maximal effect. Put shortly:
as §3

A short description of assay [8]: qHTS RealTime-Glo MT Cell Viability Assay in HEK293 cells - 16 hour (AID 1224872). Put shortly: as §2
Assay [9] can be described thus: qHTS RealTime-Glo MT Cell Viability Assay in HepG2 cells - 8 hour (AID 1224873). Further: nearly all actives have a fitted effect of over 55% in size. In outline: as §4
Assay [10] is described as follows: qHTS RealTime-Glo MT Cell Viability Assay in HEK293 cells - 40 hour (AID 1224874). Further: nearly all actives have a fitted effect of over 50% in size. Further: potency means the concentration at half of the fitted maximal effect. As to conditions: RealTime-Glo luminescence; max response: active compounds read low. In outline:
(§5)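 Tox21 screen in HEK293 using RealTime-Glo MT chemistry, with cells and reagent co-dispensed. Luminescence proportional to viable cell number was captured at intervals during 40 h compound exposure at 37 C.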

The nature of assay [11]: A CellTox Green Cytotoxicity Assay to monitor cytotoxicity in HEK293 cells - 24 hour (AID 1224875). Further: nearly all actives have a fitted effect of over 45% in size. Further: potency means the concentration at half of the fitted maximal effect. Put shortly:
as §3

Assay [12] in a line: A CellTox Green Cytotoxicity Assay to monitor cytotoxicity in HepG2 cells - 16 hour (AID 1224876). Further: nearly all actives have a fitted effect of over 45% in size. Further: potency means the concentration at half of the fitted maximal effect. Put shortly:
(§6)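 Nonlytic assay: viable cells exclude the dye, so fluorescence scales with cell death. HepG2 at 600 cells/well, compounds added after 5 h, signal read across 40 h.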

Assay [13] is described as follows: qHTS RealTime-Glo MT Cell Viability Assay in HepG2 cells - 32 hour (AID 1224877). Further: nearly all actives have a fitted effect of over 55% in size. Put shortly: as §1
Assay [14] is described as follows: A CellTox Green Cytotoxicity Assay to monitor cytotoxicity in HepG2 cells - 40 hour (AID 1224879). Further: nearly all actives have a fitted effect of over 40% in size. Further: potency means the concentration at half of the fitted maximal effect. Put shortly: as §6
A short description of assay [15]: qHTS RealTime-Glo MT Cell Viability Assay in HEK293 cells - 0 hour (AID 1224880). Further: nearly all actives have a fitted effect of over 45% in size. Further: potency means the concentration at half of the fitted maximal effect. In outline: as §5
Assay [16] is described as follows: qHTS assay to identify small molecule antagonists of the estrogen related receptor (ERR) signaling pathway from Tox21 library (AID 1224848). Further: nearly all actives have a fitted effect of over 50% in size. Put shortly: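 Antagonist-mode screen of the Tox21 10K library in an NTP-provided ERR reporter cell line; 18 h compound exposure at 37 C, luminescence measured with ONE-Glo.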
The nature of assay [17]: qHTS assay to identify small molecule agonists of the estrogen related receptor (ERR) signaling pathway from Tox21 library (AID 1224849; calls by dose curve; further: nearly all actives have a fitted effect of over 15% in size). The conditions noted are these: ERR reporter cell line, ONE-Glo luciferase, 18 h; at 92.4 µM (top of the series) unless noted. Put shortly:
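Six hours post-seeding at 37 C/5% CO2, ERR cells receive DMSO-solubilised compounds; after 18 h at 37 C, ONE-Glo reagent is applied and luminescence recorded.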

Assay [18] is described as follows: A CellTox Green Cytotoxicity Assay to monitor cytotoxicity in HepG2 cells - 24 hour (AID 1224878). Further: nearly all actives have a fitted effect of over 45% in size. Further: potency means the concentration at half of the fitted maximal effect. In outline: as §6
Assay [19] in a line: qHTS assay to identify small molecule agonists of H2AX (AID 1224845; active means well fitted activation curve with a large enough effect in the signal ratio in the repeat runs, not every such curve was filed as active; the % refers to the signal ratio). In outline:
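Phospho-H2AX Ser139 measured by HTRF (ex 320 nm; em 665 and 620 nm) after 24 hr antibody incubation. Compounds, 15 concentrations, 0.76% DMSO, were applied to CHO-K1 cells for 3hr at 37C before lysis.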

Unmarked numbers belong to inactive results. Results filed as inconclusive are left out. Active and inactive are the calls of the source. Unless noted, the call rests on the fitted dose curve; in most records, active means well fitted curve in the direction sought with a large enough effect in the repeat runs; inconclusive means weak or mixed curves; inactive means no such curve, though single readings can be large; an effect the other way counts as inactive or inconclusive.

8 compounds from PubChem BioAssay (Tox21) can be followed below.
On the % scale 0 is the no-effect control and ±100 the full control effect.

With `CC(C)Nc1ccc(NC(C)C)c2c1C(=O)c1ccccc1C2=O`, the Potency result in [1], in assay [3], in [4], in assay [5], in assay [6] and in assay [8] was “inactive” in each case. The Potency result in [9], in [12], in assay [13] and in assay [15] was “inactive” each time. For the same compound, the Potency in [2] was 26.3 µM (active); in assay [7], 25.5 µM (active); in assay [11], 25.5 µM (active); in assay [14], 8.07 µM (active). Further, the max response in assay [10] was -6.09%.

Consider `COc1ccc(C(=O)Nc2nc3ccccc3c(NCc3ccccc3)c2C#N)cc1`, for which the Potency result in [1], in assay [2], in [16], in assay [4], in assay [6] and in assay [8] was “inactive” in each case. Besides, the Potency result in [11], in [18], in [14] and in assay [15] was “inactive” in each case. In addition, in assay [17], the activity change, positive = activation was -5.4%. Further, in assay [10], the max response was -18.2%.

Consider `C[C@@H]1C[C@H]2[C@@H]3CCC4=CC(=O)C=C[C@]4(C)[C@@]3(F)[C@@H](O)C[C@]2(C)[C@@]1(O)C(=O)COC(=O)c1ccncc1`, for which the Potency entry in [19], in assay [1], in assay [2], in [3], in assay [4] and in [5] was “inactive” in each case. Moreover, the Potency result in assay [6], in assay [7], in assay [8], in assay [9], in assay [11] and in [12] was “inactive” throughout. In addition, the Potency result in assay [13], in assay [18] and in [14] was “inactive” in each case. The max response in assay [10] was -17.8%. For the same compound, in assay [15], the Potency was 3.01 µM (active).

On to `CNCCCN1c2ccccc2CCc2ccccc21`, for which the Potency entry in assay [19], in assay [5], in [9], in [11] and in assay [15] was “inactive” throughout. The Potency in [12], in [18] and in [14] was 26.8 µM (active) in each case.

Regarding `CCC(=O)O[C@]1(C(=O)CCl)[C@@H](C)C[C@H]2[C@@H]3CCC4=CC(=O)C=C[C@]4(C)[C@@]3(F)[C@@H](O)C[C@@]21C`, the Potency result in assay [19], in assay [1], in assay [5], in [6], in [7] and in assay [9] was “inactive” throughout. In addition, the Potency entry in [11], in assay [12], in [13], in [18], in [14] and in [15] was “inactive” in each case. Further, in assay [17], the activity change, positive = activation was -18.7% [at 42.5 µM].

Take `CN(C)CCCN1c2ccccc2Sc2ccccc21`: the Potency entry in [16], in assay [3], in assay [4], in assay [6], in assay [7] and in assay [8] was “inactive” each time. Moreover, the Potency entry in [9] and in assay [13] was “inactive” in each case. In assay [17], the activity change, positive = activation is 7.95% [at 42.5 µM]. For the same compound, the max response in assay [10] is -25.3%. Further, the Potency was 26.8 µM (active) in assay [18] and 23.9 µM (active) in assay [14].

`CN(C)CCN(Cc1ccccc1)c1ccccn1`: the Potency result in assay [2], in assay [4], in assay [5], in [6], in [7] and in assay [8] was “inactive” throughout. Besides, the Potency result in assay [11], in assay [12], in [13], in assay [18], in [14] and in assay [15] was “inactive” each time. For the same compound, the max response in [10] was -27.7%.

Take `O=C(Cl)c1cc(C(=O)Cl)cc(C(=O)Cl)c1`: the Potency entry in assay [2], in assay [5] and in assay [15] was “inactive” in each case. The Potency in [4] and in assay [10] was 49 µM (active) throughout.
